From the supplement of paper PMC6853941 come the findings set out here.

SMILES strings stand for the structures. Unmarked numbers belong to inactive results.

For one experiment, the system named is MCF10A. As to the kind of experiment: perturbation Mahalanobis distance of morphological profile vs DMSO controls (Mahalanobis distance (SD units)); higher = stronger morphological change, active = 7 or more. The settings on record: screen batch: Batch1_Mahalanobis_Distance; 72 h. As to the method:
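MCF10A cells were seeded onto drugs dispensed acoustically into 384-well plates, using one dose per drug chosen from its human peak plasma concentration, and incubated for 72 h at 37 °C. Cells were stained for DNA, tubulin and mitochondria and imaged; 78 CellProfiler features were extracted, plate-normalised and compared with DMSO wells.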
With `NC12CC3CC(CC(C3)C1)C2` [Amantadine] (19.85 µM), the “perturbation Mahalanobis distance” value is 2.66.

In the case of `OC(CCN1CCCCC1)(c1ccccc1)C1CCCCC1` (stereo not given) [Trihexyphenidyl] (3.3 µM), the “perturbation Mahalanobis distance” value was 1.96.

Regarding `CC[N+](C)(CC)CCOC(=O)C(O)(c1ccccc1)C1CCCCC1` (stereo not given) [Oxyphenonium Bromide] (0.07 µM), the “perturbation Mahalanobis distance” value was 2.2.

As for `CC1(C)C[C@@H]1C(=O)N/C(=C\CCCCSC[C@H](N)C(=O)O)C(=O)O` [Cilastatin] (153.4 µM), the “perturbation Mahalanobis distance” value was 3.43.

For `CCCc1nc(C(C)(C)O)c(C(=O)OCc2oc(=O)oc2C)n1Cc1ccc(-c2ccccc2-c2nn[nH]n2)cc1` [Olmesartan Medoxomil] (8.1 µM), the “perturbation Mahalanobis distance” value is 2.22.

As for `CN(Cc1cnc2nc(N)nc(N)c2n1)c1ccc(C(=O)N[C@@H](CCC(=O)O)C(=O)O)cc1` [Methotrexate] (0.44 µM), the “perturbation Mahalanobis distance” value was 9.23 (active).

Consider `O=C(O)[C@H]1OC(Oc2ccc([C@@H]3[C@@H](CC[C@@H](O)c4ccc(F)cc4)C(=O)N3c3ccc(F)cc3)cc2)[C@H](O)[C@@H](O)[C@@H]1O` (stereo not given in full) [Ezetimibe Glucuronide] (47 µM), for which the “perturbation Mahalanobis distance” value was 2.38.

Take `CN1C(CCl)Nc2cc(Cl)c(S(N)(=O)=O)cc2S1(=O)=O` (stereo not given) [Methyclothiazide] (0.5 µM): the “perturbation Mahalanobis distance” value is 2.69.

With `C[C@](N)(Cc1ccc(O)cc1)C(=O)O` [Metyrosine] (71.7 µM), the “perturbation Mahalanobis distance” value was 3.87.

As to `Clc1ccc2c(c1)C(N1CCNCC1)=Nc1ccccc1O2` [Amoxapine] (9.6 µM), the “perturbation Mahalanobis distance” value was 2.24.

Turning to `COc1ccccc1Oc1c(NS(=O)(=O)c2ccc(C(C)(C)C)cc2)nc(-c2ncccn2)nc1OCCO` [Bosentan] (33.6 µM), the “perturbation Mahalanobis distance” value is 3.04.

For `CN(C)C(=O)C(CCN1CCC(O)(c2ccc(Cl)cc2)CC1)(c1ccccc1)c1ccccc1` [Loperamide] (32 µM), the “perturbation Mahalanobis distance” value is 3.13.

As for `O=C1CCc2ccc(OCCCCN3CCN(c4cccc(Cl)c4Cl)CC3)cc2N1` [Aripiprazole] (3.3 µM), the “perturbation Mahalanobis distance” value was 2.24.

For the compound `O=NN(CCCl)C(=O)NCCCl` [Carmustine] (0.2 µM), the “perturbation Mahalanobis distance” value was 2.08.

Regarding `O=C1C(=O)c2ccccc2C(O)=C1C1CCC(c2ccc(Cl)cc2)CC1` (stereo not given) [Atovaquone] (37.9 µM), the “perturbation Mahalanobis distance” value was 3.34.

In the case of `NC(=O)c1ncn([C@@H]2O[C@H](CO)[C@@H](O)[C@H]2O)n1` [Ribavirin] (75.3 µM), the “perturbation Mahalanobis distance” value is 5.79.

In the case of `NS(=O)(=O)c1cc(Cl)c(Cl)c(S(N)(=O)=O)c1` [Dichlorphenamide] (214.8 µM), the “perturbation Mahalanobis distance” value is 2.6.

As to `CC(C)C(=O)Nc1ccc([N+](=O)[O-])c(C(F)(F)F)c1` [Flutamide] (27.2 µM), the “perturbation Mahalanobis distance” value is 4.39.

Turning to `CC1(C)N=C(N)N=C(N)N1c1ccc(Cl)cc1` [Cycloguanil] (3.4 µM), the “perturbation Mahalanobis distance” value is 2.56.

As for `CC(=O)O.C[C@H](N)C(=O)O.NCCCC[C@H](N)C(=O)O.N[C@@H](CCC(=O)O)C(=O)O.N[C@@H](Cc1ccc(O)cc1)C(=O)O` [Glatiramer Acetate] (50 µM), the “perturbation Mahalanobis distance” value was 2.19.

Staying with this experiment, now noted: screen batch: Batch2_Mahalanobis_Distance; 72 h.
`NC12CC3CC(CC(C3)C1)C2` [Amantadine] (19.85 µM): the “perturbation Mahalanobis distance” value was 3.87.

As to `OC(CCN1CCCCC1)(c1ccccc1)C1CCCCC1` (stereo not given) [Trihexyphenidyl] (3.3 µM), the “perturbation Mahalanobis distance” value is 2.42.

As to `CC[N+](C)(CC)CCOC(=O)C(O)(c1ccccc1)C1CCCCC1` (stereo not given) [Oxyphenonium Bromide] (0.07 µM), the “perturbation Mahalanobis distance” value is 2.44.

Consider `CC1(C)C[C@@H]1C(=O)N/C(=C\CCCCSC[C@H](N)C(=O)O)C(=O)O` [Cilastatin] (153.4 µM), for which the “perturbation Mahalanobis distance” value was 3.46.

In the case of `CCCc1nc(C(C)(C)O)c(C(=O)OCc2oc(=O)oc2C)n1Cc1ccc(-c2ccccc2-c2nn[nH]n2)cc1` [Olmesartan Medoxomil] (8.1 µM), the “perturbation Mahalanobis distance” value is 1.74.

Take `CN(Cc1cnc2nc(N)nc(N)c2n1)c1ccc(C(=O)N[C@@H](CCC(=O)O)C(=O)O)cc1` [Methotrexate] (0.44 µM): the “perturbation Mahalanobis distance” value was 17.5 (active).

As for `O=C(O)[C@H]1OC(Oc2ccc([C@@H]3[C@@H](CC[C@@H](O)c4ccc(F)cc4)C(=O)N3c3ccc(F)cc3)cc2)[C@H](O)[C@@H](O)[C@@H]1O` (stereo not given in full) [Ezetimibe Glucuronide] (47 µM), the “perturbation Mahalanobis distance” value was 2.09.

`CN1C(CCl)Nc2cc(Cl)c(S(N)(=O)=O)cc2S1(=O)=O` (stereo not given) [Methyclothiazide] (0.5 µM): the “perturbation Mahalanobis distance” value is 2.45.

Consider `C[C@](N)(Cc1ccc(O)cc1)C(=O)O` [Metyrosine] (71.7 µM), for which the “perturbation Mahalanobis distance” value is 3.02.

Take `Clc1ccc2c(c1)C(N1CCNCC1)=Nc1ccccc1O2` [Amoxapine] (9.6 µM): the “perturbation Mahalanobis distance” value was 3.6.

As to `COc1ccccc1Oc1c(NS(=O)(=O)c2ccc(C(C)(C)C)cc2)nc(-c2ncccn2)nc1OCCO` [Bosentan] (33.6 µM), the “perturbation Mahalanobis distance” value is 5.42.

On to `CN(C)C(=O)C(CCN1CCC(O)(c2ccc(Cl)cc2)CC1)(c1ccccc1)c1ccccc1` [Loperamide] (32 µM), for which the “perturbation Mahalanobis distance” value is 2.31.

Consider `O=C1CCc2ccc(OCCCCN3CCN(c4cccc(Cl)c4Cl)CC3)cc2N1` [Aripiprazole] (3.3 µM), for which the “perturbation Mahalanobis distance” value was 2.92.

On to `O=NN(CCCl)C(=O)NCCCl` [Carmustine] (0.2 µM), for which the “perturbation Mahalanobis distance” value is 2.55.

In the case of `O=C1C(=O)c2ccccc2C(O)=C1C1CCC(c2ccc(Cl)cc2)CC1` (stereo not given) [Atovaquone] (37.9 µM), the “perturbation Mahalanobis distance” value is 1.78.

Take `NC(=O)c1ncn([C@@H]2O[C@H](CO)[C@@H](O)[C@H]2O)n1` [Ribavirin] (75.3 µM): the “perturbation Mahalanobis distance” value is 11.4 (active).

As for `NS(=O)(=O)c1cc(Cl)c(Cl)c(S(N)(=O)=O)c1` [Dichlorphenamide] (214.8 µM), the “perturbation Mahalanobis distance” value was 4.41.

Regarding `CC(C)C(=O)Nc1ccc([N+](=O)[O-])c(C(F)(F)F)c1` [Flutamide] (27.2 µM), the “perturbation Mahalanobis distance” value was 6.63.

Take `CC1(C)N=C(N)N=C(N)N1c1ccc(Cl)cc1` [Cycloguanil] (3.4 µM): the “perturbation Mahalanobis distance” value was 2.22.

In the case of `CC(=O)O.C[C@H](N)C(=O)O.NCCCC[C@H](N)C(=O)O.N[C@@H](CCC(=O)O)C(=O)O.N[C@@H](Cc1ccc(O)cc1)C(=O)O` [Glatiramer Acetate] (50 µM), the “perturbation Mahalanobis distance” value is 2.3.
